The nature of test [1]: HPAF-II Cancer Cell Toxicity qHTS against the NCATS CANVASS Library (AID 1347346). Note: nearly all actives have a fitted effect of over 55% in size. Note: potency is the fitted concentration of half-maximal effect. The procedure, abridged:
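Cytotoxicity in HPAF-II pancreatic cancer cells: 72 h treatment across 11 concentrations, ATP-based CellTiter-Glo luminescence endpoint.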
(qHTS replaces the single test concentration by a dilution series.)

Test [2] can be described thus: UWB1.289 Cancer Cell Toxicity qHTS against the NCATS CANVASS Library (AID 1347347). Note: nearly all actives have a fitted effect of over 60% in size. Note: potency is the fitted concentration of half-maximal effect. The method, boiled down: (§1)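 1000 cells/well; 4 h settle; 11-pnt titration; 72 h, 37 degrees C, 5% CO2; CellTiter-Glo, 15min RT; luminescence read.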
Test [3] in a line: Panc-1005 Cancer Cell Toxicity qHTS against the NCATS CANVASS Library (AID 1347349). Note: nearly all actives have a fitted effect of over 60% in size. Note: potency is the fitted concentration of half-maximal effect. The method, boiled down:
as §1

Test [4] can be described thus: COV-362 Cancer Cell Toxicity qHTS against the NCATS CANVASS Library (AID 1347352). Note: potency is the fitted concentration of half-maximal effect. The method, boiled down: (§2)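 qHTS cytotoxicity: compounds tested in 11 concentrations on 1000 seeded cells per well over 72 h; bortezomib served as control; signal from CellTiter-Glo luminescence.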
A short description of test [5]: qHTS for Hypoxia signaling pathway (HIF-1) agonists against the NCATS CANVASS Library (AID 1347375). Note: 0% is about no effect. The method, boiled down: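 Inducers of HIF-1 signaling were detected in ME-180 cells bearing an HRE-driven beta-lactamase reporter after 17 h compound exposure. Activity came from CCF4-AM FRET emission ratio (460/530 nm) in qHTS format.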
The test system of test [6] is Zika virus NS2B-NS3 protease (linked construct). The test is described as follows: Primary screen NINDS Rhodamine qHTS for Zika virus inhibitors (AID 1347160). Note: nearly all actives have a fitted effect of over 55% in size. Note: potency is the fitted concentration of half-maximal effect. The method, boiled down: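 Purified NS2B-NS3 protease with the NS2B hydrophilic domain joined by a flexible linker (25 nM) in 10 mM Tris-HCl pH 8.0, 0.01% Tween 20, preincubated 15 min at RT with compound; Rhodamine110 peptide substrate 1.5 µM; fluorescence change over 15 min; 4-parameter Hill fit.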

Test [7] in a line: qHTS assay for small molecule disruptors of mitochondrial membrane potential screened against the NCATS CANVASS Library (AID 1347389). Note: nearly all actives have a fitted effect of over 60% in size. Note: potency is the fitted concentration of half-maximal effect. The procedure, abridged: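 Compounds tested in 11-point qHTS series on HepG2 cells for 1 hr; membrane-potential dye added for 30 min at 37C. Lower red-to-green ratio indicates loss of potential.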
The nature of test [8]: qHTS for Antimalaria activity screened against the NCATS CANVASS Library (AID 1347380). Note: nearly all actives have a fitted effect of over 40% in size. Note: potency is the fitted concentration of half-maximal effect. The procedure, abridged: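 Growth inhibition of asexual erythrocytic P. falciparum Dd2 was quantified by SYBR Green DNA staining. Cultures grew 72 h with compound (11-point series) in hypoxic gas at 37C; lysis and staining lasted 18 h.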
Test [9] in a line: UWB1.289-WTBRCA1 Cancer Cell Toxicity qHTS against the NCATS CANVASS Library (AID 1347354). Note: potency is the fitted concentration of half-maximal effect. The method, boiled down: as §2
Test [10] can be described thus: Confirmatory screen NINDS Rhodamine qHTS for Zika virus inhibitors (AID 1347161). Note: potency is the fitted concentration of half-maximal effect; nearly all actives have a fitted effect of over 60% in size. The procedure, abridged:
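Each compound, titrated, sat 15 min with 25 nM linked protease before 1.5 microM Rhodamine110 substrate went in. Fluorescence gain over the next 15 min, in pH 8.0 Tris with Tween 20, gave Hill-fitted curves.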

A short description of test [11]: qHTS to identify inhibitors of the type 1 interferon - major histocompatibility complex class I in skeletal muscle: primary screen against the NCATS Mechanism Interrogation Plate v5.0 (MIPE) Libary (AID 1347411).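 Note: plate controls were vehicle for no effect and reference inhibitor for full effect; nearly all actives have a fitted effect of over 65% in size.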 The method, boiled down:
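Cells were genome-edited human myoblasts carrying a HiBit tag on endogenous HLA-B. They were treated with IFN-beta (4.0 ng/ml) and titrated compounds (top 46 uM) for 24 hrs before lytic HiBiT detection.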

Test [12] is described as follows: NCATS anti-infectives library activity on HEK293 viability as a counter-qHTS vs the C. elegans viability qHTS (AID 1745854).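 Note: HEK293 cells exposed to compounds for 24 hr before the viability read; % is set by controls: 0 for no effect and ±100 for the full control effect.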 The procedure, abridged: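 Cytotoxicity in human HEK293 cells is measured by ATP-dependent CellTiter-Glo luminescence following a 24 hr incubation with titrated library compounds at 37C. Top final concentration is 41.7 uM.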
Test [13] is described as follows: NCATS anti-infectives library activity on the primary C. elegans qHTS viability assay (AID 1745855; calls by dose curve). The method, boiled down:
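Viability is taken from GFP fluorescence of PE254-GFP-FLuc C. elegans imaged by laser cytometry over 7 days. Ten L1 worms per well grow at 21 °C on TOP10 E. coli capsules with titrated compound; levamisole marks toxicity.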

The nature of test [14]: qHTS drug screen for cell cycle checkpoint inhibitors in PARPi-resistant BRCA-mutant ovarian cancer cell lines. (AID 1963452; calls by dose curve). The conditions noted are these: PEO1/OlaR viability, CellTiter-Glo luminescence, 96 h, stronger effect = lower value. The procedure, abridged: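 PEO1, PEO4 and PEO1/OlaR ovarian cancer cells, 600 per well, exposed 96 h at 37C to a dilution series. Viability read by CellTiter-Glo luminescence, normalized to DMSO and empty wells; activity summarized as Z-AUC.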

Test [15] addresses Cytochrome P450 3A4 (Homo sapiens) (UniProt P08684). The test is described as follows: qHTS Assay for Activators of Cytochrome P450 3A4 (AID 885). Note: nearly all actives have a fitted effect of over 65% in size. The procedure, abridged:
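Human CYP3A4 (20 nM) with Luciferin-PPXE at 25 uM (its KM) in 200 mM KPO4; 10 min compound preincubation, then NADPH regeneration and 60 min reaction at RT. Luciferin read by luminescence; normalized to 57 uM ketoconazole full inhibition.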

Test [16] in a line: Confirmation and Secondary Assay for Modulators of Hemoglobin Beta Chain Splicing at IVS2 654 locus (AID 910).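 Note: HeLa cells stably carrying EGFP split by mutant beta-globin IVS2-654 intron; % of control where 0% means no effect.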 The procedure, abridged:
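HeLa cells stably expressing EGFP interrupted by β-globin IVS2-654 intron, seeded overnight in Opti-MEM/2% FCS, then treated 2 days at 37 °C. Restored splicing read as total peak GFP intensity per well by laser scanning cytometry (488 nm excitation, 500–520 nm emission); 500 nM antisense PNA as control.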

The nature of test [17]: Confirmation and Secondary Assay for Modulators of Hemoglobin Beta Chain Splicing at IVS2 705 locus (AID 930).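 Note: HeLa cells stably expressing the EGFP-705 splicing reporter; GFP fluorescence per well restored by corrected splicing of the IVS2-705 intron in EGFP; series mostly up to about 46 µM; % of control where 0% means no effect.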 The procedure, abridged:
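Read-out: total peak GFP fluorescence per well (488 nm excitation, 500-520 nm emission) by laser-scanning cytometry. Cells: HeLa EGFP-705 splicing reporter, 2 days compound exposure in Optimem/2% FCS.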

Molecules are shown by their SMILES. Results filed as inconclusive are left out. The source made the active and inactive calls. Unless noted, calls come from the whole dose curve; as a rule, active = well fitted curve in the direction sought with a large enough effect; inconclusive = small, poorly fitted or top-dose-only effect, or another doubt; inactive = no such curve, though single readings can be large; an effect the other way counts as inactive or inconclusive.

Sequence of Cytochrome P450 3A4 (Homo sapiens) (P08684 whole entry, looked up): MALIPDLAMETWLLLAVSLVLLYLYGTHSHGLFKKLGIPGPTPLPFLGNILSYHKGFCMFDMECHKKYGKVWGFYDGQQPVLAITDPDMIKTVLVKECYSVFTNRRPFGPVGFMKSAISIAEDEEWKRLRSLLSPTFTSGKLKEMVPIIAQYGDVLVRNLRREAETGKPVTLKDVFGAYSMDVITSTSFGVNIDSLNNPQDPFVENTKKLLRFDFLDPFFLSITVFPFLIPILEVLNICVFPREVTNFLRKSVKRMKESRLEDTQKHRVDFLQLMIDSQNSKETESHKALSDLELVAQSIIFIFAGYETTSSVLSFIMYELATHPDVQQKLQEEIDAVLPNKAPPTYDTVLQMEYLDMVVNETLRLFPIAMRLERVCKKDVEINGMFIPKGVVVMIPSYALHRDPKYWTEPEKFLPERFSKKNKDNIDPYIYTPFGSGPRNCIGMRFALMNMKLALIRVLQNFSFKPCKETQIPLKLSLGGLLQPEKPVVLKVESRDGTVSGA

`CC[C@@H]1C[C@@]2(CC)OC(=O)[C@@]3(CC)[C@H](CC)[C@@H]1[C@@H]23`: the Potency entry in test [1], in test [2], in test [3] and in test [4] was “inactive” throughout. Besides, in [5], the call was inactive.
With `COC(=O)C1=C[C@]23C[C@@H](C)CC[C@@H]2[C@@]2(C)CC[C@@H](C(C)C)[C@@](O)(O3)[C@@H]12`, the Potency was 44 µM (active) in [6] and 18.8 µM (active) in test [1]. The Potency entry in test [3] and in test [7] was “inactive” in each case. For the same compound, the outcome in test [5] was inactive.
Take `COc1cc(/C=C/C(=O)OC[C@@H](Cc2ccc(O)c(OC)c2)[C@@H](COC(=O)/C=C/c2ccc(O)c(OC)c2)Cc2ccc(O)c(OC)c2)ccc1O`: the Potency was 31.1 µM (active) in test [6]; 10.6 µM (active) in test [2]; 9.43 µM (active) in test [3]; 0.265 µM (active) in test [8]; 7.41 µM (active) in test [7].
As to `C/C1=C/[C@@H](C)[C@H](O)[C@@H](O)/C=C/CC/C=C/C(=O)O[C@@H]1[C@H](C)C(=O)/C=C/CC1CC(=O)NC(=O)C1`, the Potency entry in test [6], in test [1], in [9], in test [8] and in test [7] was “inactive” each time.
As to `CN(C)c1cc(NC(=O)CNC(C)(C)C)c(O)c2c1C[C@H]1C[C@H]3[C@H](N(C)C)C(=O)C(C(N)=O)=C(O)[C@]3(O)C(=O)C1=C2O`, the Potency in test [10] was 1.97 µM (active). Further, the Potency result in [11], in test [12] and in test [13] was “inactive” throughout. Further, the results for the Z-AUC in test [14], in test [14] (measured here: PEO1 parental Z-AUC) and in [14] (measured here: PEO4 Z-AUC) were 1.31 (inactive), 1.13 and 1.05, respectively.
Regarding `COc1cc([C@@H]2c3cc4c(cc3C[C@@]3(O[C@@H]5O[C@H](CO)[C@@H](O)[C@H](O)[C@H]5O)COC(=O)[C@H]23)OCO4)cc(OC)c1OC`, the Potency in [6] is 44 µM (active). The Potency result in [1] and in test [7] was “inactive” each time.
Take `C/C=C1/CN2C3CC1C1C=CC(=O)N4c5ccccc5[C@@]3(C[C@@H]2C2=C[C@H]3C5CC6N(CC[C@@]67c6ccccc6N(C2=O)[C@@H]37)C/C5=C/C)[C@H]14` (stereo partly specified): the Potency in test [6] is 15.6 µM (active); in test [2], 9.41 µM (active); in [3] it was 7.49 µM (active); in test [8], 1.06 µM (active).
For `C[C@@]12CCC[C@@](C)(C(=O)O)[C@H]1C[C@@H](O)[C@@]13C[C@@H](CC[C@@H]21)[C@](C)(O)C3`, the Potency result in test [1], in test [2], in test [3], in [9], in [8] and in test [7] was “inactive” in each case.
For `C/C=C/[C@H]1[C@H]2C(=O)c3c(O)c(C)c(O)c(C)c3[C@]1(C(=O)O)C(=O)C=C2C`, the Potency result in test [1], in test [2], in test [3], in [4], in test [8] and in [7] was “inactive” each time. For the same compound, the outcome in [5] was inactive.
In the case of `CCC(=O)N[C@@H](C[C@H](C)C(Cl)(Cl)Cl)C(=O)N1C(=O)C=C(OC)[C@@H]1C[C@H](C)CCl`, the Potency entry in [6] and in test [8] was “inactive” each time.
For the compound `C/C(=C\[C@H](C)C(=O)CCCC1CC(=O)NC(=O)C1)[C@@H]1OC(=O)/C=C/CC/C=C/[C@H](O)[C@@H](O)[C@@H]1C`, the Potency in [6] is 49.3 µM (active); in test [2] it was 1.18 µM (active); in [3] it was 0.668 µM (active); in test [8], 5.29 µM (active). In addition, the result in [5] was inactive.
As for `CC(CCC[C@]1(C)C(=O)C=C[C@@]23C[C@]4(C)O[C@@H](C[C@@H]4[C@H]2O)C31)C(=O)O` (stereo partly specified), the Potency entry in test [1], in test [2], in test [3] and in test [9] was “inactive” each time. For the same compound, in test [5], the result was inactive.
On to `CCCCc1nn2c(=O)cc(COC(=O)c3ccc(NC(=O)c4ccccc4Cl)cc3)nc2s1`, for which, in [10], the Potency is 44.7 µM (active).
Turning to `CC1=C2CC[C@]3(C)[C@H](CC=C4[C@@H]5CC(C)(C)CC[C@@H]5C(=O)[C@H](O)[C@]43C)[C@@]2(C)C=C(O)C1=O`, in test [6], the Potency is 39.2 µM (active). In addition, the Potency entry in test [2] and in test [9] was “inactive” throughout.
`CCCc1c2c([nH]c(=O)c1C)C(=O)c1[nH]c(=O)c(C)c(CCC)c1C2=O`: the Potency in [6] is 34.9 µM (active); in test [2] it was 7.47 µM (active); in [4], 7.47 µM (active); in [9], 7.47 µM (active); in test [8] it was 11.8 µM (active). In addition, in [5], the compound was classed as inactive.
On to `CN1C(=O)C(=O)N2C(=C[C@]3(c4c[nH]c5ccccc45)c4ccccc4N[C@H]23)C1=O`, for which the Potency result in [1], in test [2], in test [3], in test [4], in test [9] and in test [7] was “inactive” throughout.
As to `O=C1CC(c2ccc(O)cc2)Oc2cc(O)cc(O)c21` (stereo unspecified), the Potency entry in test [15], in test [1], in test [2], in [3], in test [4] and in test [9] was “inactive” in each case. Further, the call in test [16] and in test [17] was inactive.
As to `CC1(C)CC[C@]2(CO)CC[C@]3(C)C(=CCC4[C@@]5(C)CC[C@H](O)C(C)(C)C5CC[C@]43C)C2C1` (stereo partly specified), the Potency result in [1], in test [2], in test [3], in test [4], in [9] and in test [7] was “inactive” each time. Also, the result in test [5] was inactive.
Turning to `C=C1CCC2C(C)(C(=O)O)CCC(CC/C(C)=C/C(=O)NC(CCC(N)=O)C(=O)O)[C@@]2(C)C1` (stereo partly specified), the Potency entry in [1], in test [2], in test [3], in test [4], in test [9] and in [7] was “inactive” in each case. Moreover, the outcome in test [5] was inactive.
With `O=C(OC[C@H]1O[C@@H](OC(=O)c2cc(O)c(O)c(O)c2)[C@H](OC(=O)c2cc(O)c(O)c(O)c2)[C@@H](OC(=O)c2cc(O)c(O)c(O)c2)[C@@H]1OC(=O)c1cc(O)c(O)c(O)c1)c1cc(O)c(O)c(O)c1`, the Potency in [6] is 0.877 µM (active); in test [2] it was 18.8 µM (active); in test [3] it was 8.41 µM (active). For the same compound, in test [13], the Potency entry was “inactive”.
